# About 83,000 compounds went through this panel and 20% of them were active in at least one assay; those are over-represented in the sample as a whole.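 Growth was measured after 48 h exposure to one concentration of compound in 96-well plates. Values under 10 count as active.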 Activity calls are given as the source filed them.
# Test system: MALME-3M melanoma
# Experiment: NCI-60 one-dose screen, 48 h (100 = growth as untreated, 0 = no growth, -100 = all killed)
# Settings: 10 µM unless noted
row,Compound,growth
1,C#C[C@]1(O)CC[C@H]2[C@@H]3CC=C4c5sc(Nc6cc(C)cc(C)c6)nc5CC[C@]4(C)[C@H]3CC[C@@]21C,-4.28% (active)
2,CCCC[n+]1ccc(SCC(=O)n2ccc3ccccc32)c2ccccc21,95.9% (inactive)
3,CC(C)(C)c1cc(NC(=O)Nc2ccc(-c3cn4c5c(sc4n3)CCc3cn(CCCN4CCCCC4)cc3-5)cc2)no1,-79.1% (active)
4,CCCCCCNC(=O)Oc1ccc(/C(=C(/C)c2ccc(OC)cc2)c2ccc(OCCN3CCCCCC3)cc2)cc1,-34.9% (active)
5,Cn1cc(-c2cc3ncnc(Nc4ccc(CC(=O)Nc5nc(C(C)(C)C)cs5)cc4)c3s2)cn1,55.9% (inactive)
6,O=C(CCCCCC/C=C\c1csc(Br)n1)NO,66.7% (inactive)
7,COc1ccc(C(=O)c2c(N)c(C#N)cn2-c2ccc(Cl)cc2Cl)cc1,96.9% (inactive)
8,Cc1ccc2c(n1)C(=O)C(Cl)=C(Nc1cccc(C(F)(F)F)c1)C2=O,-5.42% (active)
9,O=C1[C@H]2Cc3c([nH]c4ccccc34)[C@H](c3ccc(Cl)cc3)N2C(=O)CN1C1CCN(CC2CCCCC2)CC1,45.8% (inactive)
10,COc1ccc(/C=N/NC(=O)c2c(N)nn(C)c2Nc2ccccc2)cc1,44.7% (inactive)
11,Fc1ccc2nc(-c3cnn4cccnc34)sc2c1,108% (inactive)
12,O=C(/C=C/c1cccc(F)c1)c1cccc(OCCCCOc2cccc(C(=O)/C=C/c3cccc(F)c3)c2)c1,101% (inactive)
13,O=C(COc1ccc(/C=C2\C(=O)Nc3ccc(Cl)cc32)cc1)Nc1ccc(Cl)cc1,81.2% (inactive)
14,O=C(Nc1cccc(Cl)c1)Nc1nc2cc([N+](=O)[O-])ccc2o1,29.7% (inactive)
15,COc1ccc(NC(=O)CCCCCCNC(=O)C(O)(O)C(F)(F)F)cc1,18.8% (inactive)
16,CC(=O)N(O)CCCCCNC(=O)CCC(=O)N(O)CCCCCNC(=O)CCC(=O)N(O)CCCCCN(CCCCCCCCCC[P+](c1ccccc1)(c1ccccc1)c1ccccc1)CCCCCCCCCC[P+](c1ccccc1)(c1ccccc1)c1ccccc1,-17.4% (active)
17,Cc1cc(Br)ccc1-n1cc(C#N)c(N)c1C(=O)c1ccc(Br)cc1,106% (inactive)
18,CN(C)S(=O)(=O)c1ccc(-c2nc(C(Cl)Cl)nc3cc(-c4ccccc4)nn23)cc1,15.3% (inactive)
19,CN1CCN(c2ccc(Nc3nc(NCCNC(=O)c4ccc(F)cc4)c4sccc4n3)cc2)CC1,-54.2% (active)
20,O=[N+]([O-])c1ccc(NC(=S)NNC(=S)Nc2ccc(Br)cc2)cc1,89.4% (inactive)

row,Compound,growth
1,C/C(=N\NC(=O)/C=C/CC(=O)O)c1nnn(-c2ccc([N+](=O)[O-])cc2)c1C,97.9% (inactive)
2,CN1CCN(c2ccc(Nc3nc(NCCCNS(=O)(=O)c4ccc(F)cc4)c4sccc4n3)cc2)CC1,-66.2% (active)
3,N#CC1=C2NCCCNc3oc(nc3C#N)Cc3ccccc3CC(=N1)O2,97.8% (inactive)
4,COc1ccccc1/C=C1\Oc2ccc(O)c(O)c2C1=O,102% (inactive)
5,COc1ccc(NC2=C(Br)C(=O)C(C)=C(C)C2=O)cc1OC,117% (inactive)
6,O=C(Nc1ccc(N=Cc2c(O)[nH]c3ccccc23)cc1)Nc1ccc(S(=O)(=O)Nc2ncccn2)cc1,112% (inactive)
7,NC(=O)c1c(NC(=O)c2ccc(C(F)(F)F)cc2)sc2c1CCC(=O)C2,-22.4% (active)
8,O=C(/C=C/c1cccc(Br)c1)c1cccc(OCCCCOc2cccc(C(=O)/C=C/c3cccc(Br)c3)c2)c1,98% (inactive)
9,O=C(CCCCCCNC(=O)c1csc(Br)n1)NO,8.89% (active)
10,CC1CC(=O)C2=C(C1)Nc1ccc(Br)cc1CC2c1c[nH]c2ccc(Br)cc12 (stereo not given),59.3% (inactive)
11,C#CCN(C)CCCOc1ccc(NCc2ccc(C(=O)NO)cc2)cc1Cl,16.9% (inactive)
12,CC(=O)Nc1nc(C)c(-c2csc(Nc3ccccc3)n2)s1,13% (inactive)
13,Cc1csc(/N=C(N)/N=C(\N)c2cccc(C#N)c2)n1,68.8% (inactive)
14,Clc1cccc(/C=N/Nc2nc(N/N=C/c3cccc(Cl)c3)nc(N3CCCCC3)n2)c1,109% (inactive)
15,O=C1[C@H]2Cc3c([nH]c4ccccc34)[C@H](c3ccc(Br)cc3)N2C(=O)CN1C1CCN(CC2CCCCC2)CC1,72.5% (inactive)
16,Cc1[nH]c(C(=O)Nc2ccc(C(=O)NCC3CCNCC3)cc2OC(C)C)c(Cl)c1Cl,80.1% (inactive)
17,CCN(CC)S(=O)(=O)c1ccc(-c2nc(C(Cl)Cl)nc3cc(-c4ccc(F)cc4)nn23)cc1,57.6% (inactive)
18,C/C(=N/N)c1nnn(-c2ccc(Br)cc2)c1C,102% (inactive)
19,CC1=C(C)C(=O)C(Nc2cccc(C)c2)=C(Br)C1=O,117% (inactive)
20,Cc1ccc(C(=O)Nc2ccc(CNCCN3CCNCC3)c(C(F)(F)F)c2)cc1C#Cc1cnc2cccnn12,-70.8% (active)

# — PubChem BioAssay (NCI)
